The panel holds about 83,000 compounds, 20% with a hit somewhere; the sample as a whole holds those more often.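 Plates (96-well) were seeded with cells, treated with compound at one concentration, and incubated for 48 hours before percent growth was determined.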 Active and inactive are the calls of the source. How the source made its calls: active means growth percent below 10; inactive means the rest.
What follows are compounds tested on MDA-MB-468 breast (assay: NCI-60 one-dose screen, 48 h (100 = growth as untreated, 0 = no growth, -100 = all killed)). Conditions: 10 µM unless noted.
In the case of `C#CC#CC#CC#CC#CC#CC#CC#CCC1OCC(COC(=O)O[C@@H](C(=O)O[C@H]2C[C@@]3(O)[C@@H](OC(=O)c4ccccc4)[C@@H]4[C@]5(OC(C)=O)CO[C@@H]5C[C@H](O)[C@@]4(C)C(=O)[C@H](OC(C)=O)C(=C2C)C3(C)C)[C@@H](NC(=O)c2ccccc2)c2ccccc2)O1` (stereo not given in full), the growth is reported as -22.4% (active).
`CCC(=O)N1C/C(=C/c2ccc(Br)cc2)C(=O)/C(=C/c2ccc(Br)cc2)C1` was tested, and the growth was -91.5% (active).
With `O=C(Nc1cccc(-n2cc(-c3ccncc3)c(-c3cc(O)cc(Cl)c3)n2)c1)c1ccc(N2CCOCC2)c(C(F)(F)F)c1` the growth was 26% (inactive).
With `Cc1ccc(C(C)C)c(OCC(=O)O)c1` the growth was 98.9% (inactive).
With `NCCCNc1nc2ccccc2c2c(=O)c3cc(OC(F)(F)F)ccc3sc12` the growth was -69.8% (active).
For `C#C[C@]1(O)CC[C@H]2[C@@H]3CC=C4c5sc(Nc6cc(C)cc(C)c6)nc5CC[C@]4(C)[C@H]3CC[C@@]21C`, the growth was -11.3% (active).
With `CC(C)N=C(N/C(N)=N/c1nc2ccccc2s1)NC(C)C` the growth was 66.4% (inactive).
`CC(=O)OCC1OC(OC2C(COC(C)=O)OC(OCCC[S-])C(OC(C)=O)C2OC(C)=O)C(OC(C)=O)C(OC(C)=O)C1OC(C)=O.[Au+].c1ccc(CN2[CH-]N(Cc3ccccc3)C(c3ccccc3)=C2c2ccccc2)cc1` (stereo not given) was tested, and the growth was 10.2% (inactive).
With `O=c1[nH]ncc(Br)c1Br` the growth was -15.7% (active).
With `NS(=O)(=O)c1ccc(N=Nc2c(O)n(Cc3ccccc3)c3ccc(Cl)cc23)cc1` the growth was 83.3% (inactive).
For `CCCCCCCOc1c(OC)cc(C2CC(=O)Nc3c2c(C)nn3-c2nc3ccccc3[nH]2)cc1OC` (stereo not given), the growth was -4.43% (active).
With `COc1ccc(/C(C#N)=C2C=C/C(=N/O)c3ccccc3\2)cc1` the growth was 37.1% (inactive).
`CN1C(=O)N(C)C2Nn3c(s/c(=C\c4ccccc4)c3=O)=NC21` (stereo not given) was tested, and the growth was 95.4% (inactive).
With `COc1ccc(C2C(C#N)=C(N)Oc3c2sc2c(C)cccc32)cc1` (stereo not given) the growth was 8.47% (active).
In the case of `O=C1c2cc(I)ccc2Oc2cc([N+](=O)[O-])ccc2N1c1ccc(Cl)cc1F`, the growth is reported as 96.2% (inactive).
For `Cn1c(N)c(N=Cc2ccccc2)c(=O)n(C)c1=O`, the growth was 117% (inactive).
`CCCCCCCCCc1cc[n+](CC(=O)c2ccc([N+](=O)[O-])cc2)cc1` was tested, and the growth was -18.6% (active).
For `COc1cc2c(cc1-c1c(C)noc1C)ncc1nc(-c3ccccn3)n([C@H](C)COC(F)F)c12`, the growth was 46.5% (inactive).
`O=C(/C=C/c1ccccc1)Nc1ncc(Cc2ccccc2)s1` was tested, and the growth was 29.7% (inactive).
With `O=C(CN1C(=O)/C(=C\c2ccc(Cl)cc2)SC1=S)Nc1ncc(Cc2ccc(Cl)cc2)s1` the growth was 108% (inactive).
For `COc1cccc(/C=C/C(=O)c2cc3c(N)c(C(=O)Nc4cccc(Cl)c4C)sc3nc2C)c1`, the growth was -7.04% (active).
In the case of `CCCn1ccnc1C(O)c1ccc(OCc2ccccc2)c(OC)c1` (stereo not given), the growth is reported as 90.5% (inactive).
With `CCCCCC[n+]1ccc(SCC(=O)n2ccc3ccccc32)c2ccccc21` the growth was 4.72% (active).
`O=C(COCc1c(-c2ccccc2)no[n+]1[O-])Nc1nc(-c2ccc(Cl)cc2)cs1` was tested, and the growth was 100% (inactive).
`Cc1ccc(C(=O)/C=C/c2ccccc2)s1` was tested, and the growth was 89.7% (inactive).
With `C1CCN(c2nc(N3CCCCC3)nc(N3CCOCC3)n2)CC1` the growth was 107% (inactive).
With `O=C1c2ccccc2NC(n2sc3ccccc3c2=O)N1c1ccccc1` (stereo not given) the growth was 106% (inactive).
In the case of `COc1ccc(CC(C#N)c2cc3ccccc3[nH]2)cc1` (stereo not given), the growth is reported as 89.6% (inactive).
With `Cc1cc(N(CCNc2ccnc3cc(Cl)ccc23)Cc2ccc3c(c2)OCO3)nc(N2CCCC2)n1` the growth was -39.4% (active).
For `O=C(Nc1ncc(Cc2ccccc2Cl)s1)c1cccs1`, the growth was 33.6% (inactive).
`Cc1nc(-c2cn3c(n2)-c2ccc(-c4cnn(C(C)(C)C(N)=O)c4)cc2OCC3)n(C(C)C)n1` was tested, and the growth was -20.6% (active).
With `NC(=O)c1c(NC(=O)c2cccc(OC(F)(F)F)c2)sc2c1CCC(=O)C2` the growth was 42% (inactive).
For `Cc1nc(-c2cc3ccccc3oc2=O)ccc1C(=O)/C=C/c1ccc(N2CCOCC2)cc1`, the growth was 45.6% (inactive).
With `CCCc1c(C)c2sc(=O)[nH]c2[nH]c1=O` the growth was 99.4% (inactive).
In the case of `CC1(C)NCCC[C@]2(C)[C@H]3CC[C@@H]4[C@H]5[C@H](C(=O)/C=C/c6ccccn6)CC[C@]5(CO)CC[C@@]4(C)[C@]3(C)CC[C@@H]12`, the growth is reported as 5.83% (active).
In the case of `Nc1c(C(=O)c2ccc(Br)cc2)oc2nc(-c3cnccn3)cc(-c3cccs3)c12`, the growth is reported as 99.4% (inactive).
For `O=C(/C=C\c1cccc([N+](=O)[O-])c1)c1ccccc1`, the growth was -13.8% (active).
With `NC1=Nc2cc(OCCCN3Cc4ccccc4C3)c(OCC3CC3)cc2C12CCCC2` the growth was 31.9% (inactive).
With `CC(=O)OCCCCCNc1ccccc1` the growth was 125% (inactive).
For `Cc1nc(C)c(C(=O)O)cc1C(=O)O`, the growth was 109% (inactive).

From PubChem BioAssay (NCI)
